Data as given in the supplement of paper PMC12636033.
± gives the standard deviation of the averaged measurements. Over roughly 33,000 sequences, “E-score (rank enrichment, -0.5 to 0.5)” has its median near -0.0043; the highest 2% begin near 0.24. Only a selection was taken, and the highest values are over-represented in it overall.

System: 2Sp-muMax20 (muMax20 with two 2,6-bis(methyl)pyridine Cys staples)
Test: PBM 8-mer E-score (E-score (rank enrichment, -0.5 to 0.5)); higher = stronger preferential binding
Experimental: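 Protein binding microarray (universal PBM chip covering all 10-mers in fixed probe flanks) with chemically synthesized human Max(13-93) bHLH-LZ analogs (not full-length Max) bearing noncanonical residues (hArg, Tha, Aib, Nle at 65) and aromatic Cys staples. Read-out per 8-mer (and its reverse complement): E-score (rank-based enrichment, -0.5 to 0.5) and Z-score of median probe intensity.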

Sequence | PBM 8-mer E-score
GATCTTGA | 0.263 ± 0.086
CGCGCCAC | 0.0139 ± 0.054
AATATAAG | 0.249 ± 0.07
AAATCCAA | 0.0276 ± 0.05
ACAACGGA | -0.0195 ± 0.029
GTGGGATA | 0.292 ± 0.047
AAACATGT | 0.287 ± 0.008
CACATTCG | 0.00422 ± 0.036
ACGCACGA | 0.0583 ± 0.035
CCCCACCC | 0.23 ± 0.1
AATCAGCG | -0.0281 ± 0.1
AGTTCACA | 0.0105 ± 0.0032
GCTTAGCA | 0.039 ± 0.11
CATATAAC | 0.228 ± 0.076
ACAATACT | 0.204 ± 0.069
GGGCGTCA | 0.12 ± 0.063
GGTGAAAA | -0.00809 ± 0.034
CTCATGAA | 0.0567 ± 0.055
AGATCTTG | 0.152 ± 0.051
CCGTGTTA | 0.0643 ± 0.04
ACCAATAC | 0.139 ± 0.021
AACAGGAA | -0.0894 ± 0.071
AAGGATAT | 0.0821 ± 0.052
CCACGTAG | -0.11 ± 0.053
GCACCCCA | 0.128 ± 0.071

Sequence | PBM 8-mer E-score
CGGTGGAA | -0.19 ± 0.09
CCCAAACC | 0.0283 ± 0.012
CGCGTCTC | 0.157 ± 0.072
CACGCAAC | -0.0734 ± 0.013
TGACTACA | 0.0909 ± 0.018
GATACGGC | -0.079 ± 0.018
AATCTGAT | 0.057 ± 0.016
AATAATGA | 0.238 ± 0.017
ACGTGTCG | 0.18 ± 0.033
CGACTCCC | -0.0206 ± 0.024
ATACAGCG | -0.089 ± 0.017
ACTATAAG | 0.147 ± 0.011
GGGGAACA | 0.124 ± 0.0046
TATTAATA | 0.274 ± 0.1
GTGCATCA | 0.0111 ± 0.045
CGGGATAG | -0.0726 ± 0.029
GTTCCTCA | -0.0919 ± 0.021
CAGTGGAG | 0.0231 ± 0.066
CGAGCGTC | -0.00097 ± 0.042
ATTGTATA | 0.2422 ± 0.0019
TAAGATAA | 0.0454 ± 0.027
CCCGACTC | -0.0283 ± 0.023
CCCCTCCC | 0.311 ± 0.014
GTATCAAA | 0.167 ± 0.037
TAGCCCCA | 0.324 ± 0.022

Sequence | PBM 8-mer E-score
AACGTTGG | -0.0574 ± 0.07
CCACGCCC | 0.0986 ± 0.0018
TAGAGACA | -0.0515 ± 0.021
CATGCGCA | 0.109 ± 0.18
AGACAATC | 0.0678 ± 0.067
TATATAGA | 0.166 ± 0.025
AGCCACGG | -0.2315 ± 0.00033
AATTATCT | 0.235 ± 0.023
ATTAGAAA | -0.0714 ± 0.083
ACCCCTTC | 0.273 ± 0.015
ACAGATGG | 0.0291 ± 0.022
ACCTTAAT | 0.0925 ± 0.027
GTATGACA | 0.158 ± 0.0027
CATGGGCG | -0.0275 ± 0.017
CGTGACCA | 0.1 ± 0.098
ATGTGTTC | -0.00117 ± 0.0014
CGACTGCG | -0.11 ± 0.012
CAAATGAG | 0.0988 ± 0.053
AGGTGCGC | -0.139 ± 0.056
CCATTCGC | -0.13 ± 0.11
CCATCATA | 0.153 ± 0.082
AAATAGGT | 0.241 ± 0.0095
TACCAACA | 0.163 ± 0.027
TTATTCAA | 0.133 ± 0.037
ATTCTACG | 0.228 ± 0.01

Sequence | PBM 8-mer E-score
CTATATAA | 0.157 ± 0.081
AAAATAGC | -0.0165 ± 0.011
AATAACAA | 0.259 ± 0.041
AATCATGG | 0.129 ± 0.0058
AGCGTAAC | 0.041 ± 0.14
GGCTTACC | -0.108 ± 0.026
CGACATCG | -0.164 ± 0.033
GTCCCCAC | 0.021 ± 0.043
ATTGGGGC | 0.253 ± 0.019
GTATATAA | 0.125 ± 0.0038
CATGTAAA | 0.12 ± 0.055
AGAGGCAG | -0.125 ± 0.069
AGCGTGCG | 0.178 ± 0.02
GAGCCGAA | -0.123 ± 0.12
AAAATTAG | 0.129 ± 0.0083
CCACGTGA | 0.358 ± 0.053
AATCAGCT | 0.279 ± 0.013
AGTGTACA | 0.138 ± 0.071
AGACATAG | 0.0229 ± 0.087
CTCCCCCA | -0.103 ± 0.12
AGATTGGA | 0.0807 ± 0.089
ATATTCAA | 0.157 ± 0.012
CAGCCCCC | -0.165 ± 0.099
CACGCTCG | 0.245 ± 0.0082
GAAAGGCC | -0.146 ± 0.053

Sequence | PBM 8-mer E-score
ATTTTATG | 0.0502 ± 0.14
GCAATTGC | 0.242 ± 0.013
ATATTCAC | 0.109 ± 0.072
ATTGTAGG | 0.163 ± 0.04
GATTCCCA | 0.0167 ± 0.092
ATATTCAT | 0.299 ± 0.027
CTTTCGTC | -0.0338 ± 0.038
GCCAGAGC | -0.206 ± 0.099
CGAGGGGA | 0.021 ± 0.025
ACCGCCCG | -0.242 ± 0.065
AACATATG | 0.0968 ± 0.03
CACGCGAC | 0.277 ± 0.013
GTAACACA | 0.183 ± 0.032
CCACACAC | 0.0649 ± 0.082
TGTTTAAA | 0.278 ± 0.015
CCCGTGAC | -0.0332 ± 0.029
AGTTCCCC | -0.0334 ± 0.025
GATCTATA | -0.0283 ± 0.079
CCGATCGC | 0.00661 ± 0.018
AATTTTCA | 0.146 ± 0.05
CTATCATA | 0.185 ± 0.013
GGTAAACC | -0.203 ± 0.077
GCCCACCC | 0.417 ± 0.02
ATTACTAG | -0.00656 ± 0.053
GACTCTAC | -0.0372 ± 0.069

Sequence | PBM 8-mer E-score
ACATAAAA | 0.144 ± 0.037
GTTTACGA | 0.242 ± 0.027
CTATACTA | 0.113 ± 0.12
CGTATACA | 0.0425 ± 0.12
GAAGGTCA | -0.106 ± 0.027
ATGGGGAC | 0.0501 ± 0.13
ATCACGAT | 0.00138 ± 0.12
AGATGTGC | 0.0607 ± 0.028
CATTCGCA | 0.0276 ± 0.0019
GACTAGTA | 0.223 ± 0.033
ACATATGC | 0.0823 ± 0.085
AATTGATC | 0.0176 ± 0.058
CACTATAG | 0.243 ± 0.038
TTATATAA | 0.282 ± 0.044
TAATATTA | 0.343 ± 0.044
AATTGTGT | 0.124 ± 0.015
TCACACAA | 0.238 ± 0.017
ATATAATA | 0.244 ± 0.015
GCTCCGAC | -0.215 ± 0.035
GACTTCAA | 0.0921 ± 0.077
CAGAGGCC | -0.0446 ± 0.062
CTATATGC | 0.159 ± 0.037
CGTAACGA | 0.0392 ± 0.11
GTAATTAC | 0.177 ± 0.0081
GCTATACA | 0.148 ± 0.0048

Sequence | PBM 8-mer E-score
TCCTTTAA | 0.0188 ± 0.023
GCTAAACA | -0.106 ± 0.062
AAACTTGA | 0.17 ± 0.089
GACTTTGA | 0.147 ± 0.062
CTTCTTTC | -0.118 ± 0.046
GCCATTCC | -0.155 ± 0.069
GAAGCGCC | -0.146 ± 0.03
TAGGATAA | 0.0706 ± 0.063
ACAAGCAC | -0.115 ± 0.13
GTAGTATA | 0.236 ± 0.045
CCGTGGGC | -0.2115 ± 0.0018
GTAGGGGA | 0.29 ± 0.033
CATGTTAG | 0.111 ± 0.049
AACCACGT | 0.288 ± 0.032
TGTACAAA | 0.244 ± 0.054
CATTCCTA | 0.0858 ± 0.042
ATGCATCA | 0.347 ± 0.046
GCTTTTTA | 0.303 ± 0.013
ATTTAAAC | 0.329 ± 0.047
TATCGATA | 0.28 ± 0.0074
ATTACAGG | 0.312 ± 0.042
CAACGTGG | 0.0662 ± 0.077
